In PubChem BioAssay (NCI):
The panel holds about 83,000 compounds, 20% with a hit somewhere; the sample as a whole holds those more often.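 A percent growth of 40 corresponds to 60% growth inhibition; 0 means no net growth; -100 means all cells died. Active threshold: below 10.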 Unmarked numbers belong to inactive results. The source made the active and inactive calls.

Columns and labels:
Experiment in all cases: NCI-60 one-dose screen, 48 h (100 = growth as untreated, 0 = no growth, -100 = all killed)
HCT-15 colon = settings: 10 µM unless noted
HT29 colon = settings: 10 µM unless noted
SNB-75 CNS = settings: 10 µM unless noted
SNB-19 CNS = settings: 10 µM unless noted
U251 CNS = settings: 10 µM unless noted
PC-3 prostate = settings: 10 µM unless noted
SK-MEL-5 melanoma = settings: 10 µM unless noted
UACC-62 melanoma = settings: 10 µM unless noted
LOX IMVI melanoma = settings: 10 µM unless noted
SK-MEL-28 melanoma = settings: 10 µM unless noted
SK-MEL-2 melanoma = settings: 10 µM unless noted
EKVX NSCLC = settings: 10 µM unless noted
SN12C renal = settings: 10 µM unless noted
UO-31 renal = settings: 10 µM unless noted
TK-10 renal = settings: 10 µM unless noted
ACHN renal = settings: 10 µM unless noted
CAKI-1 renal = settings: 10 µM unless noted
A498 renal = settings: 10 µM
HL-60(TB) leukemia = settings: 10 µM unless noted
CCRF-CEM leukemia = settings: 10 µM unless noted

Row | Compound | growth (HCT-15 colon) | growth (HT29 colon) | growth (SNB-75 CNS) | growth (SNB-19 CNS) | growth (U251 CNS) | growth (PC-3 prostate) | growth (SK-MEL-5 melanoma) | growth (UACC-62 melanoma) | growth (LOX IMVI melanoma) | growth (SK-MEL-28 melanoma) | growth (SK-MEL-2 melanoma) | growth (EKVX NSCLC) | growth (SN12C renal) | growth (UO-31 renal) | growth (TK-10 renal) | growth (ACHN renal) | growth (CAKI-1 renal) | growth (A498 renal) | growth (HL-60(TB) leukemia) | growth (CCRF-CEM leukemia)
1 | COc1ccc(/C=C\c2cc(OC)c(OC)c(OC)c2)cc1NC(=O)/C=C/c1cc(OC)c(OC)c(OC)c1 | 46.5% | 34.2% | 30.6% | 61.8% | 57% | 36% | 1.74% (active) | 31.4% | 46.3% | 44% | 47% | 61.6% | 71.6% | 31.9% | 82% | 53.9% | 31.5% | -3.68% (active) | 15.7% | 39.2%
2 | C[N+](C)(C)Cc1cc(Cl)ccc1O | 91.8% | 97.5% | 99.3% | 118% | 98.7% | 99.8% | 93.1% | 102% | 99% | 102% | 99.7% | 115% | 106% | 90.8% | 110% | 95.9% | 106% | 90.1% | 87.4% | 8.41% (active)
3 | CC1(C)CN1P(=O)(N1CC1(C)C)N1CC1(C)C (stereo not drawn) | 112% | 120% | 72.7% | 105% | 98.2% | 99.1% | 117% | 98% | 103% | 99.5% | 115% | 124% | 109% | 85% | 118% | 112% | 110% | 102% | 90% | 106%
4 | C[C@]12CCc3nc(Nc4ccccc4F)sc3C1=CC[C@@H]1[C@@H]2CC[C@]2(C)C(=O)CC[C@@H]12 | 29.3% | 19.1% | 87.3% | 85.1% | 54.3% | 54.9% | 81.9% | 85.8% | 14.5% | 77% | 92.8% | 94.4% | 69.5% | 64.8% | 35.7% | 9.9% (active) | 65.4% | 90.6% | 34.2% | 26.6%
5 | Cc1sc2c(c1C)C(c1ccc(Cl)cc1)=N[C@@H](CC(=O)OC(C)(C)C)c1nnc(C)n1-2 | 12.9% | 18% | 18.6% | 45.4% | 52.4% | 53.3% | 21.1% | 26.9% | 7.81% (active) | 38.4% | 48.8% | 42.2% | 49.5% | 13.4% | 22.5% | 31.1% | 21.6% | -11.8% (active) | 4.3% (active) | 38.7%
6 | CC[C@H](C)[C@H](NC(=O)c1cccn1C)C(=O)N(C)[C@H](C[C@@H](OC(C)=O)c1nc(C(=O)N[C@@H](Cc2ccccc2)C[C@H](C)C(=O)OC)cs1)C(C)C | 12% | -18.1% (active) | 33.4% | 35.4% | 12.3% | 21.2% | -29.1% (active) | 40.4% | 15.2% | 68.8% | 20.4% | 54.3% | 24.2% | 38.9% | 27.5% | 30% | 25.1% | -2.8% (active) | -36.7% (active) | 18.7%
7 | CC(=O)O[C@H]1CC[C@H]2[C@@H]3CC=C4c5nc(-c6ccccc6)sc5CC[C@]4(C)[C@H]3CC[C@]12C | 9.12% (active) | -31.5% (active) | 91.4% | 67.4% | 47.5% | 72.3% | 59.9% | 50.7% | 29.8% | 90.4% | 82% | 79.6% | 85.5% | 78.2% | 92.4% | 91.8% | 67.5% | 75.2% | 82.1% | 28.4%
8 | COc1ccc(/C=C\c2cc(OC)c(OC)c(OC)c2)cc1OCC(=O)Nc1nc2ccc(OC(F)(F)F)cc2s1 | 22.2% | 97.5% | 7.25% (active) | 42.7% | 26% | 34% | 27.3% | 31.1% | 27.1% | 34.4% | 15.6% | 77% | 49.7% | 25.4% | 47% | 43.5% | 35.2% | 30.2% | 52.3% | 28.2%
9 | COc1ccc(N(CC(=O)NCCC[Te]c2ccccc2)C(=O)CCSC2=C(C)C(=O)c3ccccc3C2=O)cc1 | -15.7% (active) | 1.86% (active) | 13.2% | -12.4% (active) | -42.7% (active) | 0.627% (active) | -96.7% (active) | -25.4% (active) | -50.1% (active) | -18.1% (active) | -49.6% (active) | -2.22% (active) | -8.2% (active) | -29.3% (active) | 8.99% (active) | -51.4% (active) | -25.5% (active) | -32.2% (active) |  | 
10 | CN(CCCCN(C)CCOS(C)(=O)=O)CCOS(C)(=O)=O | 89.4% | 86.9% | 88.5% | 94.7% | 71.8% | 85.3% | 84.4% | 56.1% | 58% | 95.1% | 102% | 112% | 71.9% | 71.5% | 98.7% | 24.9% | 2.42% (active) | 85.3% | 61.4% | 50.3%
11 | COC1=CC(=O)O[C@@H](/C=C/c2ccc3c(c2)OCO3)C1 | 103% | 111% | 116% | 101% | 97.9% | 83.5% | 116% | 94% | 98.2% | 120% | -20.1% (active) | 114% | 100% | 87.5% | 102% | 110% | 107% | 59.2% | 114% | 61.2%
12 | O=C1C2C(C(=O)[N]1[Hg][c]1ccccc1)C1(Cl)C(Cl)=C(Cl)C2(Cl)C1(Cl)Cl (stereo not drawn) | -89.1% (active) | -45% (active) | -64.1% (active) | 25.9% | -65.9% (active) | -57.4% (active) | -16.6% (active) | -3.49% (active) | -82.8% (active) | -88.9% (active) | 50.8% | -7.36% (active) | -71.7% (active) | -77.1% (active) | -95.9% (active) | -98.5% (active) | -87.5% (active) | 32.8% | -18.4% (active) | -23.8% (active)
13 | O=C([O][Hg][CH2]C1COCC([CH2][Hg][O]C(=O)c2ccccc2)O1)c1ccccc1 (stereo not drawn) | -83% (active) | 50.4% | 92% | 102% | 58.9% | 91.9% | 102% | 91% | 11.4% | 115% | 105% | 103% | 56.8% | -12.1% (active) | 38.1% | 70.6% | 57.2% | 114% | 23.1% | -10.3% (active)
14 | COc1cc2c(cc1OCCCCCn1c(-c3ccco3)nc3ccccc31)N=C[C@@H]1CCCN1C2=O | 7.84% (active) | 1.38% (active) | -64.2% (active) | 23.3% | 8.03% (active) | 17.5% | -17% (active) | -86.9% (active) | -31.6% (active) | -58.6% (active) | -43.9% (active) | 22.7% | 15.8% | -23.9% (active) | -1.37% (active) | 10.2% | 12% | -39.6% (active) | -27.4% (active) | 29.8%
15 | CC[C@H](C)[C@H](NC(=O)[C@H]1CCCCN1C)C(=O)N(C)[C@H](C[C@@H](OC(C)=O)c1nc(C(=O)NC23CC(C(=O)OC)(C2)C3)cs1)C(C)C | 6.1% (active) | -9.84% (active) | 15% | 29% | 6.7% (active) | 23.6% | -65.7% (active) | 44.3% | 4.9% (active) | 60.8% | 29.5% | 34.3% | 32.7% | 33.1% | 15.7% | 11.6% | 26.5% | -7.99% (active) | -37.2% (active) | 1.09% (active)
16 | c1ccc(CSC(c2ccccc2)c2ccccc2)cc1 | 106% | 84.1% | 119% | 104% | 102% | 104% | 112% | 103% | 100% | 143% | 114% | 117% | 101% | 92.2% | 123% | 103% | 96.7% | 123% | 68.5% | 117%
